Data from PubChem BioAssay AID493087 (The Scripps Research Institute Molecular Screening Center, 2011).
Out of some 340,000 compounds screened, about 240 (0.071%) were called active.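 Rule for the calls: active = activation above the mean of all tested compounds plus 3 SD, set per screening campaign (cut at about 17% in these data); inactive = the rest.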 Many of the other results were omitted from the sample, so actives are more common in it than they were.

The molecules below were run against Insulin-degrading enzyme (Homo sapiens) (UniProt P14735) (assay: human IDE activators in live cells, primary screen, fluorescence polarization, HEK cells, FAbeta-B substrate (AID 493087)). Conditions: FAbeta-B cleavage, at 5.96 µM, active compounds read high, 0% vehicle, 100% cell-free pure enzyme wells.
Insulin-degrading enzyme (Homo sapiens), sequence (P14735 whole entry, looked up): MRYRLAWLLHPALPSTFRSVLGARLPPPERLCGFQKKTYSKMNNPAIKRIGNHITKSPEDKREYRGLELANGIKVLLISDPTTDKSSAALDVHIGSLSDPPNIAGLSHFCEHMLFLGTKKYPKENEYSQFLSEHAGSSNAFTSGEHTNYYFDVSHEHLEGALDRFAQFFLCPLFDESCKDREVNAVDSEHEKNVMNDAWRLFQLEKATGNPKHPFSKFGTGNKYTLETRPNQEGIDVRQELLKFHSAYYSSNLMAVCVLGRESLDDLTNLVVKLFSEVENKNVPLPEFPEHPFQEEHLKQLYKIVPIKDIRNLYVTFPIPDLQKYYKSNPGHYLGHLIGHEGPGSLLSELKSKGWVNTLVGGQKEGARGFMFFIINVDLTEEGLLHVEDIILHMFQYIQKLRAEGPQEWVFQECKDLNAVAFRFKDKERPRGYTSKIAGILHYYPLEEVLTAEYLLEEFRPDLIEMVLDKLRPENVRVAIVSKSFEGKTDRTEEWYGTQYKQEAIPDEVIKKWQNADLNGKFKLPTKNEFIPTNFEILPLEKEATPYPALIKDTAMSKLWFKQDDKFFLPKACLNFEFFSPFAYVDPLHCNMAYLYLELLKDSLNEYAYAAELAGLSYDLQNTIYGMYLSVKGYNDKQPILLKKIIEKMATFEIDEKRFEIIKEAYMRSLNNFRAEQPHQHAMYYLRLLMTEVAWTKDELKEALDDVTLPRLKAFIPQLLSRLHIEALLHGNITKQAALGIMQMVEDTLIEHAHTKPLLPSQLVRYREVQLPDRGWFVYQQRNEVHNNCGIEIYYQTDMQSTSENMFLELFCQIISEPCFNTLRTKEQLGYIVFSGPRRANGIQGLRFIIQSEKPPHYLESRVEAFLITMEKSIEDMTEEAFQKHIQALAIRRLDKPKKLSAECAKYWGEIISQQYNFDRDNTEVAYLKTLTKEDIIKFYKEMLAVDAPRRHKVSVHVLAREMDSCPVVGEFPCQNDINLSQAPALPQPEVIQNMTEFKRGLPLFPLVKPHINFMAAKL
O=C(NCCCn1ccnc1)C(=O)NCC1OCCN1S(=O)(=O)c1cc(F)ccc1F (centres undefined) was tested, and the activation was 4.73% (inactive). In the case of COC(=O)COc1ccc2c(=O)c(Oc3ccccc3Br)coc2c1, the activation is reported as 1.55% (inactive). For COc1ccc(-c2csc3ncnc(Oc4ccc5c(C)cc(=O)oc5c4)c23)cc1, the activation was -0.97% (inactive). CCOc1cc(/C=C2\SC(N3CCCC(C)C3)=NC2=O)ccc1O (centres undefined) was tested, and the activation was -15.9% (inactive). In the case of COc1ccc(C(=O)CN2C(=O)NC(C)(c3ccc(C)cc3)C2=O)cc1OC (centres undefined), the activation is reported as -1.44% (inactive). In the case of COCCN(C(=S)Nc1cccc(Cl)c1C)C(C)c1ccco1 (centres undefined), the activation is reported as 1.29% (inactive). In the case of CSc1ccccc1OCc1cc(C(=O)N2C[C@H]3CC[C@H]2C3)no1, the activation is reported as 0.59% (inactive). With Cn1c2ccccc2c2cc(/C=C(\NC(=O)c3ccccc3)C(=O)NCC(=O)O)ccc21 the activation was -43.6% (inactive). O=C(O)CCc1cccnc1 was tested, and the activation was 0.08% (inactive). With O=C1c2ccccc2C(=O)N1CCC(c1ccccc1)c1ccco1 (centres undefined) the activation was 7.64% (inactive). In the case of CCn1c(=O)c([N+](=O)[O-])c(NCc2ccc3c(c2)OCO3)c2ccccc21, the activation is reported as 23.5% (active). For COc1ccc(N2CCN(C(=O)c3ccc(N4CCCCS4(=O)=O)cc3)CC2)cc1, the activation was 1.3% (inactive). In the case of C#CCOCCOCCOCCNc1nc(N2CCN(C(=O)Cn3cc(CCO)nn3)CC2)nc(N2CCN(C(=O)[C@H](CCCCN)n3cc(CCCC)nn3)CC2)n1, the activation is reported as 2.74% (inactive). CCN(CC)CCCC(C)n1c2nc(=O)[nH]c(=O)c-2nc2cc(Cl)ccc21 (centres undefined) was tested, and the activation was 75.3% (active). CC(C)(C)C1C/C(=C/c2ccco2)C(=O)/C(=C/c2ccco2)C1 (centres undefined) was tested, and the activation was -0.63% (inactive). In the case of CCCN(CC(=O)Nc1ccc(C(N)=O)cc1)CC(=O)Nc1ccccc1C, the activation is reported as 0.5% (inactive). With COC(=O)c1c(C)cc(O)c(C)c1O the activation was -0.29% (inactive). CCCCSCCCNC(=O)C1CCC(CNS(=O)(=O)c2ccc(NC(C)=O)cc2)CC1 (centres undefined) was tested, and the activation was -0.18% (inactive). With Cc1c(CN2CCC(CO)(CCOc3ccccc3)CC2)[nH]c2ccc(Cl)cc12 the activation was 24.6% (active). With O=S(=O)(/C=C/c1ccccc1)NCCc1ccccn1 the activation was 2.29% (inactive). With CNC(=O)NC(=O)C(OC(=O)c1cccc(S(=O)(=O)N2CCCCC2)c1)c1ccccc1 (centres undefined) the activation was -3.23% (inactive). With CCOC(=O)C1(CCOc2ccccc2)CCN(Cc2cc(OC)c(O)cc2Cl)CC1 the activation was 2.9% (inactive). COc1ccc(S(=O)(=O)c2c[nH]c(=S)[nH]c2=O)cc1Cl was tested, and the activation was -1.33% (inactive). With Cc1ccc(Cl)cc1NC(=O)CN1CCN(S(=O)(=O)N2CCOCC2)CC1 the activation was 3.41% (inactive). With O=C(CSc1ncnc2sccc12)NC1CCS(=O)(=O)C1 (centres undefined) the activation was 6.28% (inactive). COc1ccc(C2C(C#N)=C(N)Oc3n[nH]c(C)c32)cc1CN1CCN(c2ccc(F)cc2)CC1 (centres undefined) was tested, and the activation was -3.14% (inactive). CC(C)(C)c1nnc2sc(SCC(O)=C(C#N)c3nc4ccccc4[nH]3)nn2c1=O was tested, and the activation was -2.57% (inactive). For O=C(C1Cc2ccccc2CN1C(=O)c1ccco1)N1CCN(c2ccccc2)CC1 (centres undefined), the activation was 4.46% (inactive). In the case of COc1ccc(C2=NOC(C(=O)NCc3ccco3)C2)cc1OC (centres undefined), the activation is reported as -0.49% (inactive). With CCOc1ccc(S(=O)(=O)N2CCCCCC2)c2ccccc12 the activation was 7.79% (inactive). COC(=O)C1=CN(Cc2ccc(OC)cc2)C=C(C(=O)OC)C1c1ccc(O)c(OC)c1 was tested, and the activation was 5.83% (inactive). CN(Cc1cccs1)C(=O)CN1C(=O)c2ccccc2S1(=O)=O was tested, and the activation was 0.93% (inactive). In the case of CCOCc1c(C(=O)N2CCN(Cc3ccc(Br)s3)CC2)oc2ccccc12, the activation is reported as 7.28% (inactive). CC1=C(C)CC(C(=O)NNC(=O)c2csc3c2CCC(C(C)(C)C)C3)C(C(=O)O)C1 (centres undefined) was tested, and the activation was 4.06% (inactive). Cc1cccc(C(=O)NC(=S)N2CCN(c3ccc([N+](=O)[O-])cc3)CC2)c1 was tested, and the activation was 7.97% (inactive). Cc1noc(C)c1NC(=O)Nc1cccc2c1O[C@H](CN(C)S(=O)(=O)c1c(C)noc1C)[C@@H](C)CN([C@H](C)CO)C2=O was tested, and the activation was -2.65% (inactive). Cc1ccc(COc2ccc(C(=O)NN)cc2)cc1 was tested, and the activation was -2.7% (inactive). For O=C1OCC2=C1C(c1ccccc1)CC(=O)N2c1cccc(F)c1 (centres undefined), the activation was 2.91% (inactive). For NC(=O)c1ccc(NC(=O)COC(=O)c2c3c(nc4ccccc24)/C(=C\c2ccc4c(c2)OCO4)CCC3)cc1, the activation was 39.3% (active). CCc1nccn1S(=O)(=O)c1cccc([N+](=O)[O-])c1 was tested, and the activation was 6.7% (inactive). In the case of Cc1noc(C)c1CSCC(=O)Nc1ccc(Br)cc1Cl, the activation is reported as 2.79% (inactive). In the case of Cc1ccc(NC(=O)C(c2ccccc2)N2CCN(C(=O)c3ccco3)CC2)cc1 (centres undefined), the activation is reported as 0.44% (inactive). For Cc1ccc(S(=O)(=O)N(C)CC(=O)NCC(c2ccc(F)cc2)N2CCOCC2)cc1 (centres undefined), the activation was 1.51% (inactive). In the case of Fc1cccc(CSc2nnc3ccc(-c4ccncc4)nn23)c1, the activation is reported as 11% (inactive). In the case of Oc1ccc2ccc3cccc[n+]3c2c1, the activation is reported as 26.2% (active). For NS(=O)(=O)c1ccc(NC(=O)COC(=O)c2c3c(nc4ccccc24)/C(=C\c2ccc4c(c2)OCO4)CCC3)cc1, the activation was 1.16% (inactive). For Cc1ccc(C(c2nnnn2CS(=O)(=O)c2ccc(C)cc2)N2CCC(C)CC2)cc1 (centres undefined), the activation was 6.3% (inactive). In the case of Cc1ccsc1C(=O)NC1CCCCC1C (centres undefined), the activation is reported as -2.46% (inactive). For C#CCOCCOCCOCCNc1nc(N2CCN(C(=O)CCCCCCCCCCNC(=O)[C@H](CCCCN)n3cc(C)nn3)CC2)nc(N2CCN(C(=O)CCCCCCCCCCNC(=O)[C@H](CO)n3cc(CCCSC)nn3)CC2)n1, the activation was 29.3% (active). For CCn1c(=O)cc(SCC(=O)NCc2ccc3c(c2)OCO3)c2ccccc21, the activation was 2.55% (inactive). With CCCCOc1ccc(NC(=O)CSCC(=O)OCC)cc1 the activation was 0.69% (inactive). For Cc1cccc(N2CCN(C(=O)c3cc4c(=O)[nH]c5ccccc5c4n3C)CC2)c1C, the activation was 0.68% (inactive). With O=C(N/C(=C\c1ccc(F)cc1)C(=O)N1CCCCCC1)c1ccccc1 the activation was 5.73% (inactive). In the case of CCc1nnc(NC(=O)C2CC(=O)N(c3ccc4c(c3)OCCO4)C2)s1 (centres undefined), the activation is reported as 3.02% (inactive). For O=C(CCC(=O)N1CCN(S(=O)(=O)c2ccc(Cl)cc2)CC1)NCc1cccc(C(F)(F)F)c1, the activation was 2.14% (inactive). For C#CCOCCOCCOCCNc1nc(N2CCN(C(=O)Cn3cc(CCCCN)nn3)CC2)nc(N2CCN(C(=O)[C@H](CCCCN)n3cc(CCC(=O)O)nn3)CC2)n1, the activation was -2.39% (inactive). COc1ccc(-n2ncc3c2CC(C)(C)CC3NC(=O)CCc2c(C)nn(C)c2C)cc1 (centres undefined) was tested, and the activation was 5.01% (inactive). For CN1CCC(=NNC(=O)CN(c2cccc(Cl)c2)S(C)(=O)=O)CC1, the activation was 2.41% (inactive). For O=C(CN1C(=O)NC(Cc2ccccc2)(Cc2ccccc2)C1=O)NCC1CCCCC1, the activation was 2.02% (inactive). For CCc1cc(=O)oc2cc(OCC(=O)N3CCCc4ccccc43)ccc12, the activation was -2.67% (inactive). For O=C(CN1C(=O)CC(c2ccccc2)=Nc2ccccc21)NC1CCCCC1, the activation was 1.38% (inactive). With CC12CCCCC1=CC(=O)CC2 (centres undefined) the activation was 3.28% (inactive). For Cc1ccc(S(=O)(=O)N2CC(C)N(S(C)(=O)=O)C2)cc1 (centres undefined), the activation was 2.36% (inactive). For COCC1CCN(C(=O)CCc2nnc(C3(c4ccc(Cl)cc4)CCC3)o2)C1 (centres undefined), the activation was 0.92% (inactive). For CCC(Cc1ccccc1)NS(=O)(=O)c1ccc2c(c1)NC(=O)CS2 (centres undefined), the activation was 4.18% (inactive). In the case of CCN1CCN(CCNC(=O)c2ccc(/C=C3/Sc4ccccc4N(Cc4cccc(C)c4)C3=O)cc2)CC1, the activation is reported as 24.8% (active). In the case of CN1CCN(CCCNC(=O)c2ccc(/C=C3\Oc4ccccc4N(Cc4ccc(Cl)cc4)C3=O)cc2)CC1, the activation is reported as -0.17% (inactive). For O=C(NCCCN1CCOCC1)c1ccc2c(c1)N(Cc1cccc(F)c1)C(=O)c1ccccc1S2, the activation was 0.8% (inactive). For CCC1CCCCN1C(=S)Nc1ccc(C(C)=O)cc1 (centres undefined), the activation was 1.79% (inactive). With CCOC(=O)c1cc2c(=O)n3ccccc3nc2n(CC(C)C)c1=NC(=O)c1c(-c2c(F)cccc2Cl)noc1C the activation was 1.41% (inactive). In the case of CC1(C)CC(N2CCN(C(c3ccccc3)c3ccccc3)CC2)=CC(=[N+]2CCCCC2)C1, the activation is reported as 0.04% (inactive). In the case of Oc1c(CN2CCOCC2)ccc(CN2CCOCC2)c1O, the activation is reported as -3.83% (inactive). In the case of c1ccc2c(c1)CCc1snnc1-2, the activation is reported as 2.79% (inactive). In the case of NC1=NOC(=O)C1C1CCCCC1 (centres undefined), the activation is reported as 5.24% (inactive). With COC(=O)Nc1ccc(S(=O)(=O)N(C)CC(F)(F)C(F)F)cc1 the activation was 3.58% (inactive). Brc1ccc(/C=N/N2CCN(C3c4ccccc4-c4ccccc43)CC2)s1 was tested, and the activation was -7.03% (inactive). In the case of CCc1ccc(C(=O)NNC(=O)C2CCN(c3ncnc4sc(C)c(C)c34)CC2)cc1, the activation is reported as -11.5% (inactive). In the case of COc1ccc(C(=O)NCCn2nc(C)cc2C)cc1OC1CCN(C(C)=O)CC1, the activation is reported as 1.62% (inactive). O=c1nc(N2CCOCC2)nc2n1CCO2 was tested, and the activation was -0.31% (inactive). For Cc1ccc(S(=O)(=O)/N=C(\CN2CCOCC2)N2CCOCC2)cc1, the activation was -5.66% (inactive). COc1cc2[nH]c(O)c(C=O)c2cc1OC was tested, and the activation was -5.21% (inactive). CCS(=O)(=O)c1ccc(O)c(NC(=O)COc2ccc(Cl)cc2)c1 was tested, and the activation was 0.73% (inactive). With Cc1ccc(O)c(NC(=S)NC(=O)COc2ccc(Br)cc2)c1 the activation was 18.1% (active). COc1ccc(C(=O)Nc2cc(C)ccc2NC(=O)COc2ccccc2)cc1 was tested, and the activation was 0.16% (inactive). With Cc1cc(C)n2nc(C(=O)Nc3cccc(S(=O)(=O)N4CCOCC4)c3)nc2n1 the activation was 1.61% (inactive). For COc1ccc([C@H]2CC(=O)C=C(/C=C/c3ccc(Cl)cc3)C2)cc1, the activation was 3.83% (inactive). In the case of COCc1cc(C)n(CC(=O)NCC2CCCO2)c(=O)c1C#N (centres undefined), the activation is reported as -1.81% (inactive). COc1ccc(CCNC(=O)COC(=O)C2CC2C)cc1 (centres undefined) was tested, and the activation was 3.39% (inactive). With O=C(CCCCCCCC(=O)N1CCCCC1)N1CCCCC1 the activation was -0.9% (inactive).
